{"source": "PubChem BioAssay AID463190", "about": "(Sanford-Burnham Center for Chemical Genomics, 2010)", "note": "In all, about 330,000 compounds went through this assay and about 7,300 (2.2%) were called active. The full list was thinned out, with actives kept by preference. Values without a mark were called inactive.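 The calls were made as follows: active = inhibition of at least 40%; inactive = the rest.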"}
{"experiment": "growth inhibition of tim10-1 ts yeast – luminescence, uHTS, primary screen (AID 463190);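 also: mutant grown at 25 °C; 0% = DMSO wells with yeast and 100% = wells holding no yeast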", "conditions": "S. cerevisiae tim10-1 ts strain growth, BacTiter-Glo, 24 h; at 20 µM; active compounds read high"}
{"compound": "NC(=O)N/N=C\\c1cccs1", "inhibition": "-3.46%"}
{"compound": "CN(C)S(=O)(=O)c1ccc(C(=O)NCC2(N3CCOCC3)CCCCC2)cc1", "inhibition": "-9.36%"}
{"compound": "CCC(=O)Nc1ccc(S(=O)(=O)Nc2c(NC)c3ccccc3oc2=O)cc1", "inhibition": "27%"}
{"compound": "CCN(CC)C(=O)CSc1nnc(C2CCCCC2)o1", "inhibition": "2.18%"}
{"compound": "COc1ccccc1N1CC(C(=O)Nc2ccc(S(=O)(=O)N3CCOCC3)cc2)CC1=O", "note": "(centres undefined)", "inhibition": "4.85%"}
{"compound": "Cc1cccc(/C(N)=N/OC(=O)c2ccccc2Cl)c1", "inhibition": "59.7% (active)"}
{"compound": "CCS(=O)(=O)Nc1ccc(C2=NN(S(=O)(=O)c3ccc(F)cc3)C(c3ccco3)C2)cc1", "note": "(centres undefined)", "inhibition": "13.9%"}
{"compound": "COc1ccc(CC(=O)N[C@@H]2c3cc(OC)c(OC)cc3C[C@H]2OCc2ccccc2)cc1", "inhibition": "15.2%"}
{"compound": "CN(C)CCCN(C(=O)c1ccc(S(=O)(=O)N2CCCCCC2)cc1)c1nc2ccc(Br)cc2s1", "inhibition": "26.2%"}
{"compound": "Cc1ccccc1C(=O)NNC(=O)CN1C(=O)c2ccccc2C1=O", "inhibition": "23.4%"}
{"compound": "CCc1nn(CCCC(=O)Nc2ccc(C)cc2C)c(=O)c2cc3occc3n12", "inhibition": "41.6% (active)"}
{"compound": "CCc1nc2ccc(C(=O)N3CCN(c4cccc(Cl)c4)CC3)cc2nc1CC", "inhibition": "52.2% (active)"}
{"compound": "CC(C)OC(=O)c1sc2nc3c(cc2c1N)C(=O)CCC3", "inhibition": "-8.03%"}
{"compound": "CCN(CC)c1ccc(C(=O)N/N=C(\\C)c2cccc(OC)c2)cc1", "inhibition": "-18.4%"}
{"compound": "Fc1cccc(Cl)c1CSc1ccc(-c2ccco2)nn1", "inhibition": "45.4% (active)"}
{"compound": "C=CCNC(=O)CC12CC3CC(C1)CC(CC(=O)NCC=C)(C3)C2", "inhibition": "9.8%"}
{"compound": "O=CN1CCN(C(=O)c2ccc3c(c2)OCO3)CC1", "inhibition": "-19.2%"}
{"compound": "CC(C)Oc1ccc(Cc2n[nH]c(=S)n2Cc2ccccc2)cc1Cl", "inhibition": "-6.21%"}
{"compound": "CCOc1ccc(CN2CCN(Cc3ccon3)CC2CCO)cc1", "note": "(centres undefined)", "inhibition": "9.62%"}
{"compound": "CC(C)c1ccc(NC2CCCN(C(=O)c3ccncc3)C2)cc1", "note": "(centres undefined)", "inhibition": "8.48%"}
{"compound": "O=C(Nc1ccccc1)c1nnsc1S(=O)(=O)c1ccc(Cl)cc1", "inhibition": "87.7% (active)"}
{"compound": "O=C(Oc1cccc(C(=S)N2CCOCC2)c1)c1cccc(Cl)c1", "inhibition": "39.2%"}
{"compound": "COC(=O)c1sccc1NC(=O)COc1ccc(Cl)cc1", "inhibition": "7.8%"}
{"compound": "CS(=O)(=O)c1ccc(C(=O)OCC(=O)NNC(=O)COc2ccc(Cl)cc2)cc1", "inhibition": "-15.1%"}
{"compound": "CCOP(=O)(OCC)C(Nc1cccc(C)c1)c1ccc(F)cc1", "note": "(centres undefined)", "inhibition": "20.8%"}
{"compound": "Cn1cc(CN2CCCCC2c2ccccn2)c(-c2ccc3c(c2)OCCO3)n1", "note": "(centres undefined)", "inhibition": "9.13%"}
{"compound": "COc1ccc(N2CCN(Cc3ccc(Br)s3)CC2)cc1", "inhibition": "19.9%"}
{"compound": "O=C(O)CCCC(=O)N1N=C(c2ccco2)CC1c1ccco1", "note": "(centres undefined)", "inhibition": "-34.5%"}
{"compound": "CCC(C(=O)N1CCN(S(=O)(=O)c2sc(C(=O)O)c(C)c2C(=O)O)CC1)c1ccccc1", "note": "(centres undefined)", "inhibition": "-6.62%"}
{"compound": "CCCCCCC(=O)Nc1nc(C)c(-c2csc(Nc3cccc(OC)c3)n2)s1", "inhibition": "14.8%"}
{"compound": "Cc1cnc(C(=O)Oc2cccc(Cl)c2Cl)cn1", "inhibition": "-10.1%"}
{"compound": "CCOC(=O)c1sc(N)c(C#N)c1COC(=O)C1=COCCO1", "inhibition": "9.07%"}
{"compound": "O=C(CN1CCN(c2ccc(F)cc2)CC1)Nc1cccc(C(F)(F)F)c1", "inhibition": "41.1% (active)"}
{"compound": "Cc1cc(OCC(=O)N2CCN(c3ncccn3)CC2)ccc1Cl", "inhibition": "16%"}
{"compound": "COCCN(C(=O)COC(=O)Cc1cccc(OC)c1)c1c(N)n(Cc2ccccc2)c(=O)[nH]c1=O", "inhibition": "0.462%"}
{"compound": "C=CS(=O)c1sc(Cl)c(N2CCOCC2)c1[N+](=O)[O-]", "note": "(centres undefined)", "inhibition": "79.3% (active)"}
{"compound": "CCOC(=O)C1=C(c2ccccc2)NC(=O)NC1c1cc(OC)c(OC)cc1OC", "note": "(centres undefined)", "inhibition": "2.13%"}
{"compound": "Cc1ccc(N/C(N)=N/c2nc(C(F)(F)F)cc(C(F)(F)F)n2)cc1", "inhibition": "14.4%"}
{"compound": "CCCCn1c(=S)[nH]c2ccccc2c1=O", "inhibition": "30.4%"}
{"compound": "Cc1cc(/C=N/NC(=O)CC2(C)OCCO2)c(C)n1-c1ccc(Cl)c(Cl)c1", "inhibition": "1.86%"}
{"compound": "COc1ccccc1CCNC(=O)c1c(C)nn(CC(C)C)c1Cl", "inhibition": "16.6%"}
{"compound": "CCOc1ccc(C(C)C)cc1S(=O)(=O)n1nc(C)cc1C", "inhibition": "36.6%"}
{"compound": "O=C(CCNS(=O)(=O)c1ccccc1C(F)(F)F)Nc1ccncc1", "inhibition": "-1.52%"}
{"compound": "C=C(C)Cn1c(C)cc(C)c(S(=O)(=O)c2ccccc2C)c1=O", "inhibition": "27.4%"}
{"compound": "COc1ccc(CCNC(=O)c2ccc(CS(=O)(=O)c3ccc(Br)cc3)o2)cc1OC", "inhibition": "24.5%"}
{"compound": "CCOc1ccc(C(C)=O)cc1CSc1nnc(-c2ccncc2)n1CCOC", "inhibition": "22.6%"}
{"compound": "Cn1c(CCCOc2ccc(Cl)cc2Cl)n[nH]c1=S", "inhibition": "47.8% (active)"}
{"compound": "CCn1c(/C=C/c2ccc([N+](=O)[O-])o2)nc2ccccc2c1=O", "inhibition": "69.9% (active)"}
{"compound": "Cc1cc(NC(=O)CSc2nc(C(C)C)nc3sc4c(c23)CCC(C)C4)no1", "note": "(centres undefined)", "inhibition": "4.7%"}
{"compound": "CCC(C)NCCOCCOc1ccc(Br)cc1C", "note": "(centres undefined)", "inhibition": "-4.38%"}
{"compound": "Cc1cc(C)c([N+](=O)[O-])cc1-c1ccc(/C=N/NC(=O)c2nonc2N)o1", "inhibition": "-16.4%"}
{"compound": "CCNC(=S)Nc1ccc(OC(F)(F)F)cc1", "inhibition": "14.5%"}
{"compound": "Cc1ccnc(SCCn2c(N(C)Cc3ccccc3)nc3c2c(=O)n(C)c(=O)n3C)n1", "inhibition": "30%"}
{"compound": "COc1ccc(C(=O)c2c3ccc([N+](=O)[O-])cc3[n+]([O-])n2CCCN)cc1", "inhibition": "1.86%"}
{"compound": "CCOC(=O)C1(CCOc2ccccc2)CCN(Cc2cc(OC)cc(OC)c2)CC1", "inhibition": "30.7%"}
{"compound": "Cc1ccc(C)c(N2CCN(C(=O)CCc3nc4ccccc4[nH]3)CC2)c1", "inhibition": "22.3%"}
{"compound": "CC(C)Cn1c(N)c(C(=O)NCc2cccs2)c2nc3ccccc3nc21", "inhibition": "43.7% (active)"}
{"compound": "Cc1ccc(-c2ccc(=O)n(CC(=O)NCCCN3CCCCC3)n2)cc1", "inhibition": "-3.38%"}
{"compound": "CC1=C(/C=C/C(C)=C/C=C/C(C)=C/C=C/C=C(C)/C=C/C=C(C)/C=C/C2=C(C)CCCC2(C)C)C(C)(C)CCC1", "inhibition": "10.6%"}
{"compound": "Cc1ccc(-c2ccc(/C=C(\\C#N)C(N)=S)o2)c([N+](=O)[O-])c1", "inhibition": "57.3% (active)"}
{"compound": "O=C(/C=C/c1ccc(N2CCOCC2)cc1)c1ccccc1", "inhibition": "36.1%"}
{"compound": "CC(C)NC(=O)/C(C#N)=C\\c1ccc(N(C)C)c(Br)c1", "inhibition": "53.6% (active)"}
{"compound": "Cc1ccc(C(=O)O/N=C(\\N)c2ccccn2)cc1Cl", "inhibition": "26.8%"}
{"compound": "CCCC(O)(CCC)C(=O)NN(C(=O)CCl)c1cccc(C)c1", "inhibition": "31.5%"}
{"compound": "N#CCOc1ccc(C2=NO[C@@H]3[C@@H]4C[C@@H]([C@H]5C(=O)N(c6ccc7c(c6)OCO7)C(=O)[C@@H]45)[C@H]23)cc1", "inhibition": "18.3%"}
{"compound": "O=C(CCc1ccccc1)Nc1ncc([N+](=O)[O-])s1", "inhibition": "45.9% (active)"}
{"compound": "COc1ccccc1N1CCN(C(=O)c2cc(=O)c3cc(C)ccc3o2)CC1", "inhibition": "36.5%"}
{"compound": "O=C(NCc1ccc2c(c1)OCO2)c1c(-c2ccsc2)sc2ccccc12", "inhibition": "5.6%"}
{"compound": "O=S(=O)(c1cccs1)N1CCN(CCOc2ccccc2)CC1", "inhibition": "8.64%"}
{"compound": "O=C(Nc1cccc(F)c1)NC1CCCCCCC1", "inhibition": "45.3% (active)"}
{"compound": "Cc1cc(C)n2nc(CNS(=O)(=O)c3c(F)c(F)c(F)c(F)c3F)nc2n1", "inhibition": "3.29%"}
{"compound": "Cn1c(=O)c2c(ncn2CC(COCc2ccccc2Cl)OCc2ccccc2Cl)n(C)c1=O", "note": "(centres undefined)", "inhibition": "19.9%"}
{"compound": "Cc1cc(Br)ccc1SCC(=O)OCC(=O)NCc1ccc2c(c1)OCO2", "inhibition": "28%"}
{"compound": "Cc1ccc(/C=N/NC(=O)c2cc3ccccc3cc2O)o1", "inhibition": "15.5%"}
{"compound": "CCCc1cc(=O)[nH]c(SCc2cc(=O)oc3c(C)c(C)ccc23)n1", "inhibition": "10.3%"}
{"compound": "CCN(Cc1ccncc1)C(=O)CCc1ccccc1", "inhibition": "-0.112%"}
{"compound": "O=C(CSc1ccc(-c2ccco2)nn1)Nc1cccc(F)c1", "inhibition": "3.73%"}
{"compound": "Cc1cc(Nc2ccccc2)n(C(=O)c2ccc(N)cc2)n1", "inhibition": "50.1% (active)"}
{"compound": "COc1ccc(CS(=O)/C(Cl)=C(/Cl)C(=O)Nc2ccc(OC)nc2)cc1", "note": "(centres undefined)", "inhibition": "41% (active)"}
{"compound": "Cc1ccc2nc(N(CCN(C)C)C(=O)C3=COCCO3)sc2c1", "inhibition": "44.8% (active)"}
{"compound": "Cc1ccc(S(=O)(=O)NCCC(c2ccccc2)c2ccccc2)cc1C(=O)O", "inhibition": "25.2%"}
{"compound": "COc1ccc(OC)c(C(O)c2nc3ccccc3n2C)c1", "note": "(centres undefined)", "inhibition": "12%"}
{"compound": "Cc1cc(C)cc(NC(=O)CCN2C(=O)c3ccccc3C2=O)c1", "inhibition": "15.2%"}
{"compound": "COc1ccc(Cc2nnc(NC(=O)c3cc(OC)c(OC)c(OC)c3)s2)cc1OC", "inhibition": "8.1%"}
{"compound": "O=C(NN=Cc1ccc(N2CCOCC2)cc1)c1cc2ccccc2cc1O", "inhibition": "0.793%"}
{"compound": "CCN(C(=O)Cc1c(C(=O)O)n(CC)c2ccccc12)c1ccccc1C", "inhibition": "19.7%"}
{"compound": "Cc1cccc(-n2ncc(Cl)c(Cl)c2=O)c1", "inhibition": "-25.8%"}
{"compound": "Fc1ccccc1/C=C1\\CCCC2=C1Nc1ncnn1C2c1ccccc1F", "note": "(centres undefined)", "inhibition": "40.1% (active)"}
{"compound": "Cc1ccc2cc(C#N)c(NCCNC(=S)NCCCN3CCOCC3)nc2c1", "inhibition": "-0.527%"}
{"compound": "COC(=O)CNC(=O)c1cc(-c2ccncc2)nc2ccccc12", "inhibition": "13.6%"}
{"compound": "O=C(C1CCCN(S(=O)(=O)c2ccccc2)C1)N1CCN(c2ccc(F)cc2)CC1", "note": "(centres undefined)", "inhibition": "17.6%"}
{"compound": "Cc1nc2nc(C)c(CCC(=O)N3CCN(c4ccccc4)CC3)c(C)n2n1", "inhibition": "1.14%"}
{"compound": "Cc1ccccc1NC(=S)NC(=O)Cc1ccc(Cl)cc1", "inhibition": "22.6%"}
{"compound": "CCn1nccc1C(=O)Nc1ccc(Cl)c(Cl)c1", "inhibition": "44% (active)"}
